Growth inhibition, inhibition and outcome data for 20 molecules are collected here from PubChem BioAssay.

Values without a mark were called inactive. For some of these results: Potency and affinity values are given separately. The source made the active and inactive calls. Unless noted, no rule for the calls is given here.

As usually defined, the inhibition is the drop in the measured response relative to a control, in per cent.

The nature of assay [1]: antimalarial activity against Dd2 strain (AID 2302;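 active = growth inhibition above 50% at the single 2 µM test dose, taken to imply half-maximal potency below 2 µM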;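 also: 0% = DMSO untreated growth and 100% = chloroquine plus artemisinin killed control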). As to conditions: P. falciparum Dd2 in RBCs, LDH growth readout, 72 h; at 2 µM; stronger effect = higher value.
Assay [2] can be described thus: human hepatoma cell viability loss – ATP luminescence, cytotoxicity control for P. falciparum antimalarial project, primary screen (AID 2303;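 active = inhibition above 50%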;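 also: 0% = DMSO wells and 100% = digitonin-killed cells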). Conditions: HepG2 viability, 24-48 h, at 10 µM, stronger effect = higher value.
In assay [3] the target is L-lactate dehydrogenase (Plasmodium falciparum (isolate CDC / Honduras)) (UniProt Q27743). The assay can be described thus: PfLDH activity inhibition – cell lysate, 3D7 strain, counter-screen for P. falciparum growth inhibition project (AID 2304).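 Also: 0% = vehicle and 100% = reference inhibitor.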 As to conditions: P. falciparum 3D7 crude extract, LDH APAD/NBT absorbance; at 2 µM; stronger effect = higher value. A general note: A counterscreen serves to expose hits that act by an unwanted route or on another target.
L-lactate dehydrogenase (Plasmodium falciparum (isolate CDC / Honduras)), sequence (Q27743 whole entry, looked up): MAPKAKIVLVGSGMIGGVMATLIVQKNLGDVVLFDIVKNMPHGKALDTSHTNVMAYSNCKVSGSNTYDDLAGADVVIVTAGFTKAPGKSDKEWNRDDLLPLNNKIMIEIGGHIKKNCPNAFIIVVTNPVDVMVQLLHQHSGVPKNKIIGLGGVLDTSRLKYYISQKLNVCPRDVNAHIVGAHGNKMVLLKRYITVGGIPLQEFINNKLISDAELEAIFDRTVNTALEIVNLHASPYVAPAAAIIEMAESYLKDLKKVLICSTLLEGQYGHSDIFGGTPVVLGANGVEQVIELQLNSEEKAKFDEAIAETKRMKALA

Assay [4] in a line: inhibition of 3D7 malaria parasite growth – strain 3D7 (AID 2306).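 Also: 0% = DMSO wells and 100% = chloroquine plus artemisinin control wells.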 Conditions: P. falciparum 3D7 erythrocytic growth, LDH absorbance, 72 h; at 2 µM; stronger effect = higher value.
The target of assay [5] is Calcium-dependent protein kinase 1 (Plasmodium falciparum (isolate 3D7)) (UniProt P62344). The assay can be described thus: PfCDPK1 kinase inhibitors, biochemical, TCAMS library (AID 1159585; cut-off not given, nearly all actives have IC50 up to about 0.98 µM;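 also: inhibitors leave more ATP so luminescence rises with inhibition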). As to conditions: recombinant PfCDPK1, Kinase-Glo ATP depletion luminescence. (In Kinase-Glo more light means more ATP remaining.)
Calcium-dependent protein kinase 1 (Plasmodium falciparum (isolate 3D7)), sequence (P62344 whole entry, looked up): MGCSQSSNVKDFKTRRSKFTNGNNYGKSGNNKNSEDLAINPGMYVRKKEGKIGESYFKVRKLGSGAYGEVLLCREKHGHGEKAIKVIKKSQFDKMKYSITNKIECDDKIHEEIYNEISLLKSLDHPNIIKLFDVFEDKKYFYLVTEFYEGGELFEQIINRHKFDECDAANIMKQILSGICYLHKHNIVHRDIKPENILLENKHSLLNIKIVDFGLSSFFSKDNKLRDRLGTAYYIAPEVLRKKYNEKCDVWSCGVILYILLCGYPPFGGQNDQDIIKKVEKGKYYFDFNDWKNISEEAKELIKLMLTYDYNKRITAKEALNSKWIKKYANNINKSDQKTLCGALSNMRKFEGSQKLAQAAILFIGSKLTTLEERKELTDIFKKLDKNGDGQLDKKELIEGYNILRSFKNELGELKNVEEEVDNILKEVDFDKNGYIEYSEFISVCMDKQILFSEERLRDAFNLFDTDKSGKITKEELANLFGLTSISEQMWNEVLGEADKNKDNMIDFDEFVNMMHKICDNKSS
The target in assay [6] is Plasmodium falciparum protein kinase 6 (PK6, PF3D7_1337100) (UniProt Q8IDW1). The assay can be described thus: PfPK6 kinase inhibitors, biochemical, TCAMS library (AID 1159586). Conditions: recombinant PfPK6, Kinase-Glo ATP depletion luminescence.
Plasmodium falciparum protein kinase 6 (PK6, PF3D7_1337100), sequence (Q8IDW1 1-305): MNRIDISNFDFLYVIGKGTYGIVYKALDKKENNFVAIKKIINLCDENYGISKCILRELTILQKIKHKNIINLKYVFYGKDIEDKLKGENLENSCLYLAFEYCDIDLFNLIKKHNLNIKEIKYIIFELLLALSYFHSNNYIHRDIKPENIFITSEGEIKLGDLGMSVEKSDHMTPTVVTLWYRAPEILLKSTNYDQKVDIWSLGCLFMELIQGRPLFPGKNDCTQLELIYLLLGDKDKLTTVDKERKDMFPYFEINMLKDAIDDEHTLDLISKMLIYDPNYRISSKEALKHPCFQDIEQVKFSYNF
Assay [7] addresses Protein kinase 7 (PK7), Plasmodium falciparum 3D7 (PF3D7_0213400) (UniProt Q7YTF7). The assay can be described thus: inhibition of Plasmodium PK7 catalytic activity – biochemical, TCAMS antimalarial set, Kinase-Glo luminescence (AID 1159587). Conditions: recombinant PfPK7, Kinase-Glo ATP depletion luminescence.
For assay [8], the target named is Calcium-dependent protein kinase 4 (Plasmodium falciparum (isolate 3D7)) (UniProt Q8IBS5). The assay can be described thus: PfCDPK4 kinase inhibitors, biochemical, TCAMS library (AID 1159588; cut-off not given, nearly all actives have IC50 up to about 0.91 µM). Conditions: recombinant PfCDPK4, Kinase-Glo ATP depletion luminescence.
Calcium-dependent protein kinase 4 (Plasmodium falciparum (isolate 3D7)), sequence (Q8IBS5 whole entry, looked up): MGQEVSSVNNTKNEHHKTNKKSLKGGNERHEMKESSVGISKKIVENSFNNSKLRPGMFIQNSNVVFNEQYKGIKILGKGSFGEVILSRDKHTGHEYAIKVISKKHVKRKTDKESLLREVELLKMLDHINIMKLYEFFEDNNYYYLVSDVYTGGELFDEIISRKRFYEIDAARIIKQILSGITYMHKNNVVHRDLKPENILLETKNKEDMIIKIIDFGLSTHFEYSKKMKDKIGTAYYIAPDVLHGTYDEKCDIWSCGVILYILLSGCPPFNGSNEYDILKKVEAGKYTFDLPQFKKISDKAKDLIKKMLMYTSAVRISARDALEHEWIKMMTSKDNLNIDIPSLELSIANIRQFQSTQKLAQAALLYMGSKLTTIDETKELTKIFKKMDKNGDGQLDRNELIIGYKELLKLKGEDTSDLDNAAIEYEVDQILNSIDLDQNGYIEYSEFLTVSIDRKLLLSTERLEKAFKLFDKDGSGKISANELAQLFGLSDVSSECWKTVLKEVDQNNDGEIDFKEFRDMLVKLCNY

Protein kinase 7 (PK7), Plasmodium falciparum 3D7 (PF3D7_0213400), sequence (Q7YTF7 1-343): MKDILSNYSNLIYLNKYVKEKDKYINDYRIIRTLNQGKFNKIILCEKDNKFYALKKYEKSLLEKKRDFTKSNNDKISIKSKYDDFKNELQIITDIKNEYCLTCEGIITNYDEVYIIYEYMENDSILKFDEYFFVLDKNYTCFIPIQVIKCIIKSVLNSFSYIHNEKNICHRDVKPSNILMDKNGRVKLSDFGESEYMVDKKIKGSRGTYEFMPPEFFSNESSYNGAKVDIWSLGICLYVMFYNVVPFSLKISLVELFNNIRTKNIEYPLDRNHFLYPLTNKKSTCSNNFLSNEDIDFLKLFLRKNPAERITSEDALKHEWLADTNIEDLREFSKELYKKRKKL

In the case of `Cc1cc(NC(=O)c2ccco2)ccc1OC1CCN(Cc2ccccc2)CC1`, the growth inhibition is 95% (active) in assay [1] and 93% (active) in assay [4]. In addition, the inhibition is 3% in assay [2] and -9% in assay [3]. The outcome in assay [5], in assay [6], in assay [7] and in assay [8] was inactive.

Turning to `COc1ccc2nccc([C@@H](O)CN3CCC(NC(=O)C(c4ccsc4)N4CCN(c5ccccc5OC)CC4)CC3)c2c1` (stereo not given in full), the figures for the growth inhibition in assay [1] and in assay [4] were 50% (active) and 95% (active), respectively. For the same molecule, the inhibition is 11% in assay [2] and -2% in assay [3]. Besides, the result in assay [5], in assay [6], in assay [7] and in assay [8] was inactive.

As for `CC1CCCCN1CCCNC(=O)c1cccc(-c2cc3cc(Cl)c(Cl)cc3[nH]2)c1` (stereo not given), the values for the growth inhibition in assay [1] and in assay [4] were 7% and 94% (active), respectively. The results for the inhibition in assay [2] and in assay [3] were 22% and -2%, respectively. Also, the result in assay [5], in assay [6], in assay [7] and in assay [8] was inactive.

Take `NC1=NC2(CCCCC2)N(OCCCCCCC2CCCCC2)C(N)=N1`: the figures for the growth inhibition in assay [1] and in assay [4] were 49% and 97% (active), respectively. In addition, the results for the inhibition in assay [2] and in assay [3] were 77% (active) and -4%, respectively. In addition, the result in assay [5], in assay [6], in assay [7] and in assay [8] was inactive.

Take `Cc1cccc(C)c1OC(=O)[C@@H](C)[C@@H](O)C1(Sc2ccccc2)CCN(C)CC1`: the growth inhibition in assay [1] is 92% (active); in assay [4], 98% (active). Besides, the inhibition in assay [2] was 23%; in assay [3], 1%. The outcome in assay [5], in assay [6], in assay [7] and in assay [8] was inactive.

For `CC(CN1CCN(C)CC1)C(=O)Nc1ccc(-c2ccc(-c3nc4ccccc4[nH]3)cc2)cc1` (stereo not given), the growth inhibition was 87% (active) in assay [1] and 92% (active) in assay [4]. In addition, the inhibition in assay [2] was 13%; in assay [3] it was 4%. Besides, the outcome in assay [5], in assay [6], in assay [7] and in assay [8] was inactive.

Consider `O=C(NC1CCN(c2ncc(C(F)(F)F)cc2Cl)CC1)c1cccs1`, for which the growth inhibition is 65% (active) in assay [1] and 84% (active) in assay [4]. The inhibition in assay [2] was 15%; in assay [3], -1%. Also, the result in assay [5], in assay [6], in assay [7] and in assay [8] was inactive.

As to `Cc1ccc(NC(=O)c2ccnc(N3CCN(c4ccncc4)CC3)c2)cc1F`, the growth inhibition in assay [1] was 12%; in assay [4] it was 94% (active). In addition, the results for the inhibition in assay [2] and in assay [3] were 43% and -2%, respectively. In addition, the outcome in assay [5], in assay [6], in assay [7] and in assay [8] was inactive.

On to `CN(C)c1ccc(-c2csc(C(=O)NC3CCN(Cc4ccc(C(C)(C)C)cc4)C3)c2)cc1` (stereo not given), for which the growth inhibition in assay [1] was 50% (active); in assay [4] it was 99% (active). The inhibition in assay [2] is 26%; in assay [3] it was -1%. In addition, the outcome in assay [5], in assay [6], in assay [7] and in assay [8] was inactive.

As to `Nc1nc(N)c2c(Cc3ccc(Br)cc3)cccc2n1`, the growth inhibition in assay [1] is 20%; in assay [4], 99% (active). In addition, the values for the inhibition in assay [2] and in assay [3] were 28% and 0%, respectively. The result in assay [5], in assay [6], in assay [7] and in assay [8] was inactive.

Regarding `COc1ccc(-c2ccc(CNCc3ccsc3)cc2)cc1S(=O)(=O)NCCN1CCCC1`, the growth inhibition in assay [1] is 30%; in assay [4], 94% (active). For the same molecule, the inhibition in assay [2] was 22%; in assay [3], 3%. Also, the result in assay [5], in assay [6], in assay [7] and in assay [8] was inactive.

Take `CCCc1cc(Cc2cnc(N)nc2N)cc(OCCCCCC(=O)O)c1OC`: the growth inhibition is 2% in assay [1] and 95% (active) in assay [4]. The inhibition in assay [2] was 8%; in assay [3], 4%. For the same molecule, the outcome in assay [5], in assay [6], in assay [7] and in assay [8] was inactive.

Take `CN(C)c1ccc(-c2ccc(C(=O)NC3CCN(Cc4ccc(F)cc4)CC3)s2)cc1`: the growth inhibition in assay [1] is 19%; in assay [4], 87% (active). The inhibition in assay [2] is 34%; in assay [3] it was -1%. For the same molecule, the result in assay [5], in assay [6], in assay [7] and in assay [8] was inactive.

As to `Cc1cc(N[C@@H](CC(C)C)C(=O)NC2CCCC2)nc(NCCc2ccc(F)cc2)n1`, the growth inhibition is 47% in assay [1] and 100% (active) in assay [4]. Moreover, the values for the inhibition in assay [2] and in assay [3] were 15% and -2%, respectively. Also, the result in assay [5], in assay [6], in assay [7] and in assay [8] was inactive.

For the molecule `COc1ccc(C(=O)N[C@@H](CC(C)C)C(=O)NC2CC[C@@H](C)N(C(=O)Nc3ccc(Cl)cc3)CC2=O)cc1OCCN1CCOCC1` (stereo not given in full), the growth inhibition in assay [1] is 91% (active); in assay [4], 96% (active). For the same molecule, the inhibition in assay [2] and in assay [3] was 5% each time. The result in assay [5], in assay [6], in assay [7] and in assay [8] was inactive.

With `Clc1ccc(C=NNc2ccnc3ccccc23)cc1`, the results for the growth inhibition in assay [1] and in assay [4] were 97% (active) and 100% (active), respectively. The inhibition in assay [2] was 5%; in assay [3] it was 1%. Also, the outcome in assay [5], in assay [6], in assay [7] and in assay [8] was inactive.

On to `Cc1cccc(OCC(=O)Nc2cccc(NC(=O)COc3cccc(C)c3)n2)c1`, for which the growth inhibition in assay [1] was 30%; in assay [4], 98% (active). The inhibition is -3% in assay [2] and 0% in assay [3]. The result in assay [5], in assay [6], in assay [7] and in assay [8] was inactive.

Turning to `FC(F)(F)c1cccc(Nc2nc(-n3ccnc3)nc(-n3ccnc3)n2)c1`, the growth inhibition in assay [1] was 9%; in assay [4] it was 97% (active). Besides, the inhibition in assay [2] is 5%; in assay [3], 1%. Also, the result in assay [5], in assay [6], in assay [7] and in assay [8] was inactive.

For `CCc1ccc(NC(=O)c2ccc(CN3CCCN(Cc4cccs4)CC3)cc2)cc1`, the growth inhibition was -1% in assay [1] and 87% (active) in assay [4]. Further, the inhibition in assay [2] was 57% (active); in assay [3], 0%. Moreover, the outcome in assay [5], in assay [6], in assay [7] and in assay [8] was inactive.

As for `O=C(NC1CCN(CCN2CCC(c3cn(CCO)c4ccccc34)CC2)CC1)c1ccc(-c2ccc(C(F)(F)F)cc2)cc1`, the growth inhibition in assay [1] was 54% (active); in assay [4], 98% (active). Besides, the inhibition was 30% in assay [2] and -1% in assay [3]. Further, the result in assay [5], in assay [6], in assay [7] and in assay [8] was inactive.
